Most compounds without a hit are left out; they make up all but 2.5% or so of the library.
Cruzain noTriton: inhibitors of Trypanosoma cruzi cruzain without detergent; purified cruzain, Z-FR-AMC fluorescence, no detergent; actives 2.3% (n = 200,000); Potency, µM, actives largely listed as inhibitors; also: nearly all actives have a fitted effect of over 40% in size
Target sequence (P25779 123-467 limits assumed): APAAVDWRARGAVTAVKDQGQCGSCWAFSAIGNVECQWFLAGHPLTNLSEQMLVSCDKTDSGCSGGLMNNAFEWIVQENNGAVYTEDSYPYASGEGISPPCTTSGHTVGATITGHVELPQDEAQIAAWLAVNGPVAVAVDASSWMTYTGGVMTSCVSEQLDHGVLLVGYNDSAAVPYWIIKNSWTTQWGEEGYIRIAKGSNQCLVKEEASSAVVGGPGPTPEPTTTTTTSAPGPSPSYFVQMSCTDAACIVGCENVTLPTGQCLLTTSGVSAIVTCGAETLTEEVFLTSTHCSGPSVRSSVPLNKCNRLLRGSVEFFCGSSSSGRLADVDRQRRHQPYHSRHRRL
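Detergent-free condition (0.00005% Triton X-100) in acetate buffer pH 5.5 with DTT. 1.5 nM enzyme and compound were pre-mixed 15 min, then 2 uM Z-FR-AMC substrate added; reaction progress from fluorescence change between first and third reads (60 s).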
Cruzain inh Det: inhibitors of Trypanosoma cruzi cruzain with detergent; P25779; purified cruzain, Z-FR-AMC fluorescence, 0.01% Triton; Potency, µM, usual class: inhibitors; actives 0.43% (n = 200,000); AID 1478; also: nearly all actives have a fitted effect of over 40% in size
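Compounds were screened in titration against cruzain (1.5 nM) with 0.01% Triton X-100 to counter colloidal aggregation. Activity was the AMC fluorescence increase over 60 s after adding 2 uM Z-FR-AMC at pH 5.5.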
Of the large screens only hits and unclear results are named; the others gave an inactive call; ! = not confirmed by another sample. Calls follow the shape of the dose curve; as a rule, active = well fitted curve in the direction sought with a large enough effect; inconclusive = small, poorly fitted or top-dose-only effect, or another doubt; inactive = no such curve, though single readings can be large; an effect the other way counts as inactive or inconclusive.

O=c1oc(Nc2cccc(F)c2)nc2ccccc12	none
O=[N+]([O-])c1ccc(NN=C2c3ccccc3Cc3ccccc32)c([N+](=O)[O-])c1	none
CC(=O)N1CCC2(CCCN(c3ccccc3)C2)CC1	none
O=C1O/C(=C\c2ccccc2)c2ccccc21	none
CCOC(=O)c1sc(NC(=O)CSc2nc3c(cc2C#N)CCCCCC3)c(C#N)c1C	Cruzain noTriton inconclusive
c1ccc(C(c2cccc3c2ccc2ccccc23)[C@H](c2ccccc2)c2cccc3c2ccc2ccccc23)cc1 (some centres not stated)	Cruzain noTriton 4µM
CSCCC(NS(=O)(=O)c1ccc2c(c1)oc(=O)n2C)C(=O)NCCc1ccc(C)cc1 (configuration not stated)	none
COc1ccc(Cl)c2sc(NC(=O)c3ccc(S(=O)(=O)N4CCOCC4)cc3)nc12	none
CCCCc1nc(NCc2ccccc2)c(C#N)c2c1COC(C)(C)C2	Cruzain noTriton 25µM
Cc1ccc(N/N=C(\Cc2nc3ccccc3[nH]2)c2ccccc2)cc1	Cruzain noTriton 25µM
Cc1ccc(C2=N/C(=C/c3cccs3)C(=O)N2Nc2ccccc2)cc1	Cruzain noTriton 25µM
COc1ccc(S(=O)(=O)Nc2ccc3c(c2)OCO3)cc1	none
Cn1c(SCC(=O)Nc2ccc3c(c2)oc2ccccc23)nnc1-c1ccccc1	Cruzain noTriton 12.6µM
CCc1nnc(NC(=O)c2ccc(S(=O)(=O)N3CCc4ccccc4C3)cc2)s1	Cruzain noTriton inconclusive
COc1ccc(N(CC(O)Cn2c3ccccc3c3ccccc32)S(=O)(=O)c2ccccc2)cc1 (configuration not stated)	Cruzain noTriton 16µM
Cc1nn(Cc2c(Cl)cccc2Cl)c(C)c1NC(=O)c1sc2ccccc2c1Cl	none
CCOC(=O)N1C2C=C(C)[C@@H]2[C@@H]2CC(=O)N21 (some centres not stated)	Cruzain noTriton 12.6µM, Cruzain inh Det 14.1µM
COc1cccc(Cn2cnc3c(NS(=O)(=O)c4cc(Cl)ccc4Cl)c(C)c(C)cc32)c1	Cruzain noTriton inconclusive
CCc1ccc(NS(=O)(=O)c2ccc(-c3cc(C)no3)cc2)cc1	none
COc1ccc(-c2cc(=O)n(-c3ccc([N+](=O)[O-])cc3)[nH]2)cc1	Cruzain noTriton inconclusive
CCOc1ccc(/C=C/c2nc(C#N)c(N3CCC(C)CC3)o2)cc1	none
Cc1ccc(Cl)cc1NC(=O)C1CCN(S(=O)(=O)c2cccc3nonc23)CC1	none
COCCNC(=O)c1ccccc1NC(=O)c1nsc2ccccc12	Cruzain noTriton inconclusive
CCNc1ncc2nc(CCc3ccccc3)c(=O)n(CCOC)c2n1	none
Clc1ccc(NCc2nc3ccccc3n2CCOc2ccccc2)cc1	none
CCOc1cc(N(CC)CC)ccc1/C=C(/C#N)c1nc2ccccc2[nH]1	Cruzain noTriton 31.6µM
Cc1ccc(-n2nc(C(=O)Nc3ccc(F)cc3Cl)c(=O)n(C)c2=O)cc1	none
Cc1ccc(S(=O)(=O)Nc2cc3c(C(=O)OCc4ccccc4)c(C)oc3c3ccccc23)cc1	Cruzain noTriton 7.94µM
Cc1nc(N)sc1-c1csc(Nc2ccc(Cl)cn2)n1	Cruzain noTriton 15.8µM, Cruzain inh Det 28.2µM
Cc1ccc(C)c(N2CCN(C(=O)C3CCCN(S(=O)(=O)c4ccc5c(c4)oc(=O)n5C)C3)CC2)c1 (configuration not stated)	none
Oc1cc2c(cc1O)[C@@H]1c3ccc(O)c(O)c3OC[C@]1(O)C2	none
COc1ccc(S(=O)(=O)c2c(C(=O)c3ccc(C)c(C)c3)cnc3ccc(C)cc23)cc1	Cruzain noTriton 13µM
COc1cccc(Nc2sc(C(=O)c3ccc(Cl)cc3)c(N)c2C(=O)NCc2ccc(C)cc2)c1	Cruzain noTriton inconclusive
COc1cc(Cl)c(S(=O)(=O)N2CCN(c3c(C)cccc3C)CC2)cc1Cl	Cruzain noTriton 20µM
O=C(NCCc1ccccc1)c1sc2ncccc2c1-n1cccc1	none
O=C(Nc1nc2ccc(Oc3ccccc3)cc2s1)c1cc([N+](=O)[O-])ccc1N1CCOCC1	Cruzain noTriton 15.8µM
CC(=O)c1cccc(NC(=O)C(OC(=O)c2ccccc2NS(=O)(=O)c2cccs2)c2ccccc2)c1 (configuration not stated)	Cruzain noTriton 7.9µM
COc1ccc(NS(=O)(=O)c2ccc(OC)c(N(C)S(=O)(=O)c3ccc(Cl)cc3)c2)cc1	none
Cc1cc(/C=C(\C#N)c2nc3ccccc3[nH]2)c(C)n1C	Cruzain noTriton inconclusive
COC(=O)N/N=C/c1ccc(-c2cc(Cl)cc(Cl)c2)o1	none
CCC(=O)Nc1nnc(SCC(=O)N2c3ccccc3CC2C)s1 (configuration not stated)	Cruzain noTriton 13µM, Cruzain inh Det 3.5µM
COc1ccc(CCNC(=O)C(=O)NCC(c2ccc3c(c2)OCO3)N2CCOCC2)cc1 (configuration not stated)	none
Cc1ccc(CNC(=O)CSc2nc3ccsc3c(=O)n2-c2ccc(Br)cc2)cc1	none
CCc1ccc(S(=O)(=O)NCCc2cn3ccccc3n2)s1	none
CCOC(=O)CSc1nc2ccccc2n1CC(=O)N(C(C)C)C(C)C	none
O=C1O/C(=C/c2ccccc2)N=C1c1ccccc1	Cruzain noTriton 15.8µM, Cruzain inh Det 12.6µM
CC(/C=N/N1CCN(c2ccc(C)cc2)CC1)=C\c1ccccc1	none
Nc1ccc(N2CCN(c3cccc(Cl)c3)CC2)cc1	Cruzain noTriton 16µM
Cc1ccccc1Nc1oc(-c2ccccc2)nc1-c1cccs1	none
CC(C)S	none
CC(=O)NCCC(=O)Nc1cccc(S(=O)(=O)N(C)c2ccccc2)c1	none
COC(=O)c1c(NC(=O)c2ccc(Br)s2)sc2c1CCC2	Cruzain noTriton 10µM
CCOc1ccc(NC(=O)CC2C(=O)N(c3cccc(C)c3)C(=O)N2Cc2cccnc2)cc1 (configuration not stated)	Cruzain noTriton inconclusive
O=C(NCCc1cccc(Cl)c1)c1ccc(Cl)c([N+](=O)[O-])c1	none
CCOc1ccc(/C=C/C(=O)c2ccc(-c3ccccc3)cc2)cc1	none
CC(=O)Nc1ccc(C2Nc3c(C)cc(C)cc3-c3cc(C)nn32)cc1 (configuration not stated)	none
Cc1ccc(-c2nnn(CC(=O)N(c3ccc(F)cc3)C(C(=O)NC3CCCC3)c3ccco3)n2)o1 (configuration not stated)	Cruzain noTriton 10µM
Cc1nn(Cc2ccc(Cl)c(Cl)c2)c(C)c1NC(=O)c1sc2ccccc2c1Cl	Cruzain noTriton 15.8µM
CCOC(=O)c1cccc(NC(=O)c2cc(CN3CCOCC3)on2)c1	none
COc1ccccc1N1CCN(C(=O)CSc2nc(-c3ccc(C(C)C)cc3)no2)CC1	Cruzain noTriton inconclusive
Cn1c(C(=O)N2CCN(c3nc4ccccc4s3)CC2)cc2sccc21	none
CCOc1ccc(-c2cc3nc(C4CCN(C(=O)OC(C)(C)C)CC4)c(C(=O)Nc4ccc(C)cc4Cl)cn3n2)cc1	Cruzain noTriton inconclusive
O=C(CC12CC3CC(C1)CC(CC(=O)NC1=NCCS1)(C3)C2)NC1=NCCS1	Cruzain noTriton 25µM
CCCSc1nc2c(cnn2-c2ccc(F)cc2)c(=O)[nH]1	none
COc1ccc(C)c2sc(NC(=O)c3ccc(S(=O)(=O)N(C)C)cc3)nc12	none
Cc1nc(N)sc1-c1csc(Nc2ccccn2)n1	Cruzain noTriton 12.6µM, Cruzain inh Det inconclusive
COc1ccc(N2CCN(C(=O)CSc3nnc4c5cc(C)ccc5n(C)c4n3)CC2)cc1	Cruzain noTriton inconclusive
Cn1nnnc1Sc1ncnc2scc(-c3ccc(F)cc3)c12	none
CCC(O)OC(O)CC (configuration not stated)	none
Cc1cc(C)c(-c2csc(NC(=O)c3cc([N+](=O)[O-])ccc3N3CCOCC3)n2)c(C)c1	none
O=C(COc1ccccc1F)Nc1ccccc1OCc1cc(=O)n2ccccc2n1	none
CCOC(=O)c1nn(-c2cccc(OC)c2)c2nc(Nc3ccccc3)cc(=O)n12	Cruzain noTriton inconclusive

Compound activity from PubChem BioAssay.
